The list is not random: actives were taken first. Their share in the collection is about 2.8%.
mTORC1 inh: inhibitors of mTORC1 signaling in Tsc2-/- p53-/- MEF cells. Tsc2-/- p53-/- MEF, phospho-rpS6 immunofluorescence/PI, 24 h. Potency, µM (doses to about 38.3 µM), for the others: at the top dose activity change, negative = inhibition, hits mostly inhibitors. actives 0.78% (n = 44,000). AID 493208;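 note: potency is the fitted concentration of half-maximal effect; plate controls were DMSO for no effect and rapamycin for full effect; nearly all actives have a fitted effect of over 50% in size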
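Read-out: phospho-S6 Alexa-488 intensity over PI intensity per well, scored as % active cells using thresholds from rapamycin (7.5 nM) and DMSO controls. Tsc2-/-, p53-/- MEFs exposed to compound for 24 h; PI cell count recorded as viability.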
PMP22 txn prim: modulates PMP22 transcription in S16 Schwann cells. AID 1508649. actives 2% (n = 43,000). Potency, µM (titrated, usually from 57.5 µM), for the others: at the top dose activity change, negative = inhibition, hits mostly inhibitors. S16 Pmp22-F2sN Schwann cells, FLuc/NLuc coincidence luminescence, 24 h; active = clear falling dose curves in both reporters; inconclusive = both reporters move, but less clearly or upward; inactive = either reporter flat; the % is the NLuc reporter signal; note: potency is the fitted concentration of half-maximal effect; % is set by controls: 0 for no effect and ±100 for the full control effect
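S16 Schwann cells carrying FLuc/NLuc coincidence reporter in the Pmp22 3' UTR treated with compound 24 h at 37C; FLuc then NLuc luminescence read sequentially by dual-luciferase reagents.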
GALK inh: inhibits human galactokinase | 44,000 tested, under 10 active | Potency, µM (doses to about 57.5 µM), inactives show top-dose activity, negative = inhibition, most hits filed as inhibitors | P51570 | AID 1347072 | recombinant GALK, Kinase-Glo ATP luminescence, 1 h;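 note: plate controls were full GALK reaction for no effect and reaction lacking GALK for full effect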
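Human GALK (5 nM) was incubated with 35 uM ATP and 100 uM galactose in 20 mM HEPES pH 8.0 with MgCl2, NaCl, DTT and BSA for 1 h at room temperature. Remaining ATP was measured by Kinase-Glo Plus luminescence.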
TSG101-PTAP inh: inhibitors of HIV-1 PTAP binding to human TSG101, validation; 44,000 tested, under 10 active; Potency, µM (series often up to 115 µM), usual class: inhibitors; Fluorescence polarization, FITC-PTAP peptide/Tsg101, 20 min; AID 1347069; Q99816; note: potency is the fitted concentration of half-maximal effect; 0% is about no effect
Target sequence (Q99816 whole entry, looked up): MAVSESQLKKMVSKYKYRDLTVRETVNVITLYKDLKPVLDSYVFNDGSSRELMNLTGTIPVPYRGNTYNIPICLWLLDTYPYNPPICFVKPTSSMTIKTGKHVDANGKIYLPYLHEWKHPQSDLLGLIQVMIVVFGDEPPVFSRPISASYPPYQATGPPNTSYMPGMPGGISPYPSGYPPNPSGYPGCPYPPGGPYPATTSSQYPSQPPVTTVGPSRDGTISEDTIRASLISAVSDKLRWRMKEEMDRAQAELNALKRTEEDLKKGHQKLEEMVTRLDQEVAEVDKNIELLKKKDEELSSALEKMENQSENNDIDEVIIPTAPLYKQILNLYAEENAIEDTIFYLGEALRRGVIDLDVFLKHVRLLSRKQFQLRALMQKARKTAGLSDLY
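qHTS FP binding, 20 min r.t.: 10 uM Tsg101 domain + 50 nM FITC-PTAP peptide, pH 7.5 HEPES buffer with TCEP and EDTA.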
S16 viability: cytotoxicity in S16 Pmp22-F2sN Schwann cells; S16 Pmp22-F2sN Schwann cells viability, CellTiter-Glo, 24 h; Potency, µM (doses to about 57.5 µM), for inactives: at the highest dose activity change, negative = cytotoxicity, actives largely listed as cytotoxic; actives 0.48% (n = 43,000); AID 1508642; note: potency is the fitted concentration of half-maximal effect; % is set by controls: 0 for no effect and ±100 for the full control effect; nearly all actives have a fitted effect of over 65% in size
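S16 Schwann cells carrying the Pmp22-F2sN reporter, seeded in 1536-well format, were exposed to library compounds for 24 h at 37C. Viability was read as CellTiter-Glo luminescence after 15 min at room temperature.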
NLuc sat counter: NanoLuc enzyme inhibition artifact for PMP22 screen. AID 1508638. Potency, µM (doses to about 57.5 µM), for inactives: top-dose activity change, negative = inhibition, usual class: inhibitors. Secreted NLuc enzyme (filtered S16 cell medium), Nano-Glo luminescence. shares compounds with PMP22 txn prim. actives 4% (n = 690); note: potency is the fitted concentration of half-maximal effect; % is set by controls: 0 for no effect and ±100 for the full control effect
NLuc Km ctr: NanoLuc inhibition at Km substrate, PMP22 artifact check; actives 5% (n = 690); Potency, µM (highest dose often 57.5 µM), without a hit: top-dose activity change, negative = inhibition, actives largely listed as inhibitors; shares compounds with PMP22 txn prim; AID 1508639; secreted NLuc enzyme, coelenterazine luminescence, Km conditions; note: potency is the fitted concentration of half-maximal effect; % is set by controls: 0 for no effect and ±100 for the full control effect
FLuc counter: inhibits firefly luciferase, PMP22 counter-screen | shares compounds with PMP22 txn prim | purified P. pyralis FLuc, luminescence, 10 min | Potency, µM (top dose mostly 57.5 µM), inactives show at the highest dose activity, negative = inhibition, usual class: inhibitors | 690 tested, under 10 active | AID 1508640; note: % of control where 0% means no effect
S16 viab conf: confirmation of cytotoxicity in S16 Pmp22-F2sN Schwann cells (luciferase reporters placed in the Pmp22 gene). shares compounds with PMP22 txn prim. S16 Schwann cells viability, CellTiter-Glo ATP luminescence, 24 h. Potency, µM (doses to about 57.5 µM), without a hit: top-dose activity change, negative = viability loss, hits mostly cytotoxic. actives 7% (n = 690). AID 1508641; note: potency is the fitted concentration of half-maximal effect; % is set by controls: 0 for no effect and ±100 for the full control effect
PMP22 txn cnf: PMP22 transcription modulation, confirmatory; AID 1508646; S16 Schwann cells Pmp22-F2sN, dual luciferase, 24 h; actives 22% (n = 690); Potency, µM (top dose mostly 57.5 µM), for inactives: at the highest dose activity change, negative = inhibition, hits mostly inhibitors; shares compounds with PMP22 txn prim; active = clear falling dose curves in both reporters; inconclusive = both reporters move, but less clearly or upward; inactive = either reporter flat; the % is the FLuc reporter signal; note: potency is the fitted concentration of half-maximal effect
* = called active by the depositor; i = inactive; ? = inconclusive; . = no result given. Unless noted, calls come from the whole dose curve; as a rule, active = well fitted curve in the direction sought with a large enough effect; inconclusive = small, poorly fitted or top-dose-only effect, or another doubt; inactive = no such curve, though single readings can be large; an effect the other way counts as inactive or inconclusive.

SMILES	mTORC1 inh	PMP22 txn prim	GALK inh	TSG101-PTAP inh	S16 viability	NLuc sat counter	NLuc Km ctr	FLuc counter	S16 viab conf	PMP22 txn cnf
COc1ccccc1CNC(=O)Nc1ccc2c(c1)N(C)C(=O)c1ccccc1S2	-24%	?	-1%	i	-11%	.	.	.	.	.
CCOc1ccc(-c2noc(CSc3nnc(Cc4ccccc4)n3-c3cccc(C)c3)n2)cc1	-22%	?	0%	i	-24%	.	.	.	.	.
O=C(C1CC1)N1CCc2cc(Br)cc(S(=O)(=O)Nc3ccc(F)c(F)c3)c21	0%	?	7%	i	?	.	.	.	.	.
Cn1nnnc1SCCCNCc1ccccc1OCc1ccccc1Cl	?	13µM*	-4%	i	?	-1%	?	1%	-27%	?
CCCCc1ccc(NC(=O)Cn2cnc3c(oc4ccccc43)c2=O)cc1	-18%	0%	3%	i	2%	.	.	.	.	.
CCOc1ccc(Nc2nc3c(S(=O)(=O)c4ccc(CC)cc4)nnn3c3ccc(Cl)cc23)cc1	1%	7.9µM*	-6%	i	2%	-15%	4%	-2%	-23%	?
Cc1ccc(S(=O)(=O)c2nnn3c2nc(N2CCOCC2)c2sccc23)cc1C	-9%	13µM*	2%	i	-8%	?	0%	-9%	1%	-45%
COc1ccc(NC(=O)CSc2nc(-c3ccco3)cc(C(F)(F)F)n2)cc1	-20%	?	3%	i	1%	-2%	7%	4%	10%	23%
COc1ccccc1C(=O)N1c2ccccc2C(C)(c2ccc(Cl)cc2)CC1(C)C (configuration not stated)	?	?	-5%	i	1%	.	.	.	.	.
COc1ccccc1NC(=O)C1CCCN(c2ncnc3onc(-c4ccc(F)cc4)c23)C1 (configuration not stated)	1%	?	4%	i	?	.	.	.	.	.
CCc1ccc(NC(=O)C2CCC(CNS(=O)(=O)c3ccc4c(c3)CC(C)N4C(C)=O)CC2)cc1 (configuration not stated)	?	-24%	0%	i	-4%	.	.	.	.	.
CCCn1ccc2c(OCC(=O)Nc3ccccc3C(=O)OCC)cccc2c1=O	-9%	14µM*	-2%	i	-1%	-6%	3%	-10%	2%	?
CC(=O)N1c2ccc(S(=O)(=O)NCC3CCC(C(=O)Nc4ccc(C)c(C)c4)CC3)cc2CC1C (configuration not stated)	-21%	?	4%	i	-25%	.	.	.	.	.
Cc1ccccc1Cn1c2ccccc2c2cnn(CC(=O)NC(C)CCc3ccccc3)c(=O)c21 (configuration not stated)	0%	?	7%	i	-10%	.	.	.	.	.
COc1ccc(-c2cc(C(F)(F)F)nc(NCCc3ccccc3)n2)cc1OC	3%	13µM*	-6%	i	4%	-15%	-18%	1%	-18%	1%

Compound activity deposited in PubChem BioAssay by National Center for Advancing Translational Sciences (NCATS).
